Source: PubChem BioAssay (several laboratories)
FXN GAA850 act – activators of GAA850 frataxin (FXN) promoter. AID 540364. HEK293 lucGAA850 FXN promoter luciferase reporter, 24 h; percent of 10 µM SAHA response. 360,000 compounds, 0.56% hits. activation, % at 6 µM;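 active = activation above the average of all compounds screened plus 3 SD, cutoff fixed separately per campaign, cut at about 7.5% in these data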;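 also: 0% = DMSO wells and 100% = 10 µM SAHA wells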
AHR activator – activators of human aryl hydrocarbon receptor; P35869; AHR-responsive luciferase reporter cells, luminescence; activation, % at 5 µM; 320,000 compounds, 2.5% hits; AID 2796; in the data active = activation above about 47%;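 also: 0% = vehicle wells and 100% = reference agonist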
HSF-1 act – increases HSF-1 driven luciferase reporter signal; activation, % at 9 µM; NIH3T3-HGL HSF-1 luciferase reporter, MG132, 8 h; 100% = twice DMSO control signal; 300,000 compounds, 1.7% hits;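 active = mean replicate activation of at least 50% with a set share of replicates each reaching 50%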;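 also: 0% = median of the neutral control wells and 100% = twice that signal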
HSF1 inhib – HSF1 inhibition. activity change, negative = inhibition, % at 7.5 µM (by protocol). NIH3T3-HGL HSE-luciferase, MG132-induced, luminescence 8 h; hits give low values. 300,000 compounds, 0.77% hits. AID 2098;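 active = more than half of replicate wells show activity change below -50%, luminescence cut by over half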;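 also: luciferase reports HSF-1 transcriptional activity via heat shock element; 0% = median of DMSO wells and -100% = zero luminescence signal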
NR0B1 inh – inhibits human nuclear receptor DAX1 | HEK293 Gal4-DAX1 luciferase reporter, luminescence | inhibition, % at 6.75 µM | AID 504766 | P51843 | 340,000 compounds, 0.99% hits;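 active = inhibition above the mean over all tested compounds plus 3 SD, cut at about 4.2% in these data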;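 also: 0% = DAX1-transfected cells with DMSO and 100% = empty-vector control cells with DMSO; inhibition shows as a rise in luminescence from relieved DAX1 repression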
Target sequence (P51843 207-470 limits assumed): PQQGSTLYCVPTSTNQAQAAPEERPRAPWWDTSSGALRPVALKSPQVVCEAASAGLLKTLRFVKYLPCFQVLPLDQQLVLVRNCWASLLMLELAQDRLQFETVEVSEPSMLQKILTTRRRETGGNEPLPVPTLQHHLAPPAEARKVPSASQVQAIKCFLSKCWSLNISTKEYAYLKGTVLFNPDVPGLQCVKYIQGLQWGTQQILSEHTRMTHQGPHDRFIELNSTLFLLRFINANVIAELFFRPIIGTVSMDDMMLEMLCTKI
* hit, by the source's call; nt = not tested or not shown. The list is not random: actives were taken first. Their share in the collection is about 5.4%.

SMILES | FXN GAA850 act | AHR activator | HSF-1 act | HSF1 inhib | NR0B1 inh
CCOCCCNC(=O)C1c2ccccc2C(=O)N2CCc3ccccc3C12 (centres undefined) | -0.2 | 76.2* | -55.5 | -44.7 | 2.2
COc1ccc(NC(=O)Cn2ccc(C(F)(F)F)n2)cc1S(=O)(=O)N1CCOCC1 | -0.2 | 0.8 | nt | nt | 0.6
CC(O)CC(C)O (centres undefined) | -2.6 | 0.0 | nt | nt | 0.9
CC(=O)Nc1ccc(/C=C/c2nc3ccccc3o2)cc1 | 2.4 | -4.3 | 32.0 | 21.6 | 4.5*
Cc1nn(Cc2ccccc2)c(C)c1/C=N/NC(=O)c1cccnc1 | 1.8 | 71.0* | 7.2 | 6.8 | 3.5
CCOc1ccc(NC(=O)CN(C)C(=O)c2ccc(-c3ccc(C(C)=O)cc3)o2)cc1OCC | 2.2 | 21.2 | 17.2 | 1.7 | -1.1
CCOC(=O)N1CCC(NCc2c(C(=O)N(C)Cc3ccccc3)nc3ccccn23)CC1 | 2.4 | 1.4 | 8.7 | 4.5 | -1.7
O=C(c1cn(CC(=O)N2CCCCC2)c2ccccc12)C1CC1 | -1.1 | 6.2 | 61.6* | 37.7 | -0.3
Cc1ccc(C(=O)Nc2nc3ccccc3s2)s1 | -1.7 | 78.8* | 35.8 | 15.4 | 0.6
O=C(NC(=S)N1CCN(c2ccc(Cl)cc2[N+](=O)[O-])CC1)c1cccs1 | 3.0 | 1.3 | -67.8 | -65.6* | -1.5
O=C(N/N=C/c1coc2ccccc2c1=O)c1cccc([N+](=O)[O-])c1 | -0.4 | 1.4 | 4.8 | -7.0 | -1.1
Cn1cc(C(=O)N/N=C/c2ccc(Br)c([N+](=O)[O-])c2)c2ccccc21 | -0.1 | 2.0 | 55.2* | 23.0 | nt
COc1ccc2c(c1)Cc1sc(NC(=O)c3ccco3)nc1-2 | 4.2 | -6.2 | 76.5* | 41.7 | 2.3
O=C(CN1C(=O)NC2(CCCC2)C1=O)OCCOc1ccc(Cl)cc1 | 1.0 | 0.9 | 7.5 | 4.0 | 0.7
O=C1Nc2ccccc2/C1=C/c1cnc(-c2ccccc2)[nH]1 | 5.5 | 72.6* | 64.3* | 34.6 | 4.7*
CCN=c1scc(C)n1/N=C/c1cc(Br)c(O)c(OC)c1 | -0.9 | 48.7* | 0.2 | -13.3 | -1.3
CC(C)[C@H](NC(=O)c1ccc(Cl)c([N+](=O)[O-])c1)C(=O)NCc1ccc(F)cc1 | -1.4 | 0.7 | -12.4 | -5.7 | 4.6*
CCc1c(C(=O)Nc2ccc(OC)cc2)[nH]c(C)c1C(C)=O | 1.3 | 35.5 | -8.0 | 3.7 | 1.7
COc1ccc(CN(C)CC(O)COC(c2ccc(OC)cc2)c2ccc(OC)cc2)cc1 (centres undefined) | -3.0 | 3.1 | 9.3 | -2.9 | 1.0
O=C(Nc1nc(-c2ccc(F)cc2)cs1)c1cccc(N2C(=O)CCC2=O)c1 | -2.1 | 48.2* | 9.9 | -2.7 | -0.4
O=C(NCc1ccccc1)C1(C(F)(F)F)C/C(=C/CCO)CCCO1 (centres undefined) | 0.7 | 0.6 | -6.4 | -5.6 | 1.4
CC(C)CNS(=O)(=O)c1ccc(CCC(=O)N2CCOCC2)cc1 | -0.5 | -0.7 | -80.1 | -72.7* | -0.9
CCCNc1c(NS(=O)(=O)c2ccc(OC)c(OC)c2)c(=O)oc2ccccc12 | -2.0 | 7.7 | 19.6 | -4.3 | -0.1
CCOC(=O)c1nc(Nc2cc(Cl)ccc2OC)c2ccccc2n1 | 0.5 | 1.7 | -3.5 | -4.3 | 0.3
CCc1cc(=O)oc2cc(C)cc(OCC(=O)NCc3ccncc3)c12 | 0.0 | 74.9* | 1.1 | -3.2 | -0.1
SMILES | FXN GAA850 act | AHR activator | HSF-1 act | HSF1 inhib | NR0B1 inh
O=C(Nc1ccccc1Cl)c1cc2ccccc2o/c1=N\O | 6.7 | 76.1* | 72.4* | 35.0 | 4.7*
COc1cccc(N2[C@@H](CC(C)=O)c3ccc(/C=C/C(C)=O)cc3S2(=O)=O)c1 | 0.6 | 5.0 | -8.3 | -3.4 | -0.7
CC(=O)c1cccc(NC(=O)c2ccc3ccccc3c2)c1 | 2.6 | -0.6 | 55.4* | 36.2 | 2.2
COc1ccc(NC(=O)CN2C(=O)NC(C)(C3CC3)C2=O)c(OC)c1 (centres undefined) | 2.0 | -0.1 | nt | nt | 0.1
COc1ccc(Nc2ccc([N+](=O)[O-])cc2[N+](=O)[O-])cc1 | 0.6 | 4.0 | 7.3 | -1.5 | 6.3*
CC(C)CC(=O)Nc1ccc([N+](=O)[O-])cc1Cl | 0.3 | -1.3 | 22.9 | -6.1 | 4.3*
COc1ccc(C)c2sc(=NC(=O)c3ccc(C(C)=O)cc3)n(C)c12 | 6.3 | 22.7 | -22.2 | -18.3 | 4.7*
CCC(C)/C(C)=N/NC(=O)c1ccccc1OCCOc1ccccc1 (centres undefined) | 3.5 | 78.6* | 13.2 | 7.2 | 1.0
COCCNc1nc2ccccc2n2cnnc12 | 1.1 | 0.3 | -6.5 | -0.5 | 4.3*
Cc1ccccc1-n1nc2c(c1NC(=O)C1CC1)CS(=O)(=O)C2 | -0.5 | nt | nt | nt | 1.1
CCOc1cccc(-c2nnc3n2N=C(c2cc(OC)ccc2OC)CS3)c1 | 2.8 | 24.4 | -16.3 | -4.4 | -0.4
Cc1ccc(C(=O)CSc2nnc(C)s2)cc1 | 4.9 | 3.5 | 5.2 | 15.7 | 0.7
S=C(NCc1ccc(Cl)cc1)Nc1ccccc1Cl | 0.3 | 1.5 | 0.2 | 1.2 | 0.1
Cc1cc(OCC(=O)NC2CCN(Cc3ccccc3)CC2)c2c(C)cc(=O)oc2c1 | 1.8 | 0.0 | 2.5 | 1.1 | -0.2
CN(C)/C=C1/Oc2c(ccc3ccccc23)C1=O | 0.9 | 65.8* | 3.6 | 2.8 | 0.4
Cc1ccc(-c2nc(-c3ccccn3)no2)cc1 | -13.6 | -13.7 | -80.4 | -78.3* | -5.0
CN1CCN(S(=O)(=O)c2ccc(C#N)cc2)C(c2ccccc2)C1 (centres undefined) | 1.4 | 1.2 | nt | nt | 0.4
COCCNc1nc(-c2ccccc2)nc2ccccc12 | 0.0 | 9.8 | 0.9 | -3.5 | -2.1
COc1ccc(-c2nc3ccc([N+](=O)[O-])cc3[nH]2)cc1 | 1.6 | 9.9 | 53.8* | 6.6 | 1.5
COc1ccccc1OCC(=O)Nc1ccncc1 | -0.7 | 3.7 | 1.8 | 3.1 | -0.5
C=CCOc1ccc2oc(=O)cc(C)c2c1 | 0.4 | 8.2 | 0.1 | -4.7 | -2.0
Oc1ccc(Br)cc1-c1cc(-c2ccccc2Cl)[nH]n1 | 4.8 | 46.9 | -1.4 | 0.0 | 0.3
O=C(Nc1ccccc1C(=O)Nc1ccc(F)cc1)c1ccco1 | -0.4 | 172.1* | -16.1 | -1.3 | -0.3
Cc1ccc2nc(NC(=O)c3ccc(Cl)s3)sc2c1 | 3.8 | 11.5 | 46.8 | 28.9 | 9.8*
CCc1nnc(NC(=O)CSc2nc3c(c(=O)n2C)SC(C)C3)s1 (centres undefined) | -0.4 | 36.9 | -17.4 | -1.3 | -0.4
CC1(C(=O)Nc2ccc3nc[nH]c3c2)CCN1C(=O)C/C=C/c1ccccc1 (centres undefined) | -0.7 | nt | nt | nt | nt
Cc1ccc(S(=O)(=O)/N=C2\C=C(Nc3ccc(O)cc3)C(=O)c3ccccc32)cc1 | -12.7 | -9.2 | nt | nt | -4.0
CC(=O)Nc1ccccc1P(=O)(c1ccccc1)c1ccccc1OC(C)=O (centres undefined) | 1.8 | -2.6 | 4.3 | -6.8 | 4.5*
COc1ccccc1CNC(=O)c1ccc2c(c1)OCO2 | 1.8 | 45.1 | 12.5 | 3.9 | -1.4
COc1ccccc1C1CCN(c2cc(O)ccc2[N+](=O)[O-])CC1 | 0.1 | -0.7 | 11.4 | -3.4 | -0.9
